PfGluPho inh: PfG6PD (Plasmodium falciparum) enzyme inhibition; PfGluPho enzyme, NADPH resazurin-diaphorase fluorescence; inhibition, % at 20 µM; 350,000 compounds, 0.78% hits;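 active = inhibition reaching at least a set limit at 20 µM in the primary screen, cut at about 59% in these data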;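 note: 0% = DMSO wells with substrate and 100% = DMSO wells lacking glucose-6-phosphate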
NPR2 activator: GC-B (human) receptor activation; HEK293-GC-B cells, CNP EC30, cGMP TR-FRET; 0% at EC30 CNP, 100% saturating CNP; activation, % at 10 µM; 370,000 compounds, 0.11% hits;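 active = activation at 10 µM reaching about 35% in either raw or pattern-adjusted values, limit read from the data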
A3G deaminase: APOBEC3G (human) deaminase inhibition | Q9HC16 | recombinant A3G, ssDNA deamination FAM/TAMRA fluorescence | inhibition, % at 20 µM | 330,000 compounds, 0.28% hits | AID 493012;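 active = inhibition of at least 40% at 20 µM, with no more than 30% in the related APOBEC3A deaminase screen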;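 note: plate controls were DMSO wells with A3G for no effect and wells lacking A3G enzyme for full effect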
Neddyl block: blocks human cullin neddylation; 360,000 compounds, 0.58% hits; TR-FRET cullin neddylation, biochemical; P61081+Q13564; inhibition, % at 25 µM; in the data active = inhibition above about 36%
APOBEC3A inh: inhibitors of human APOBEC3A DNA deaminase; inhibition, % at 20 µM; P31941; 330,000 compounds, 0.41% hits; recombinant A3A, FAM/TAMRA ssDNA deamination fluorescence;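 active = at least 40% inhibition at 20 µM here, with at most 30% in a related deaminase screen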;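 note: plate controls were A3A with DMSO for no effect and wells lacking A3A enzyme for full effect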
NPR1 activator: GC-A (human) enzyme activation; activation, % at 10 µM; AID 1671463; P16066; HEK293 GC-A cells, cGMP TR-FRET, EC30 ANP; 0% at EC30 ANP, 100% saturating ANP; 370,000 compounds, 0.14% hits; in the data active = activation above about 40%
PfG6PD confirm: PfG6PD inhibition, single-dose confirmed; shares compounds with PfGluPho inh; recombinant PfGluPho, NADPH-diaphorase-resazurin fluorescence; inhibition, % at 20 µM; 2,400 compounds, 34% hits; AID 504753;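 active = inhibition of at least 50% at 20 µM in any single replicate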;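 note: 0% = DMSO with substrate and 100% = DMSO lacking glucose-6-phosphate substrate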
Diaph ctr 10uM: counter-screen for P. falciparum G6PD inhibitors: diaphorase inhibitors, oxidizers; shares compounds with PfGluPho inh; diaphorase-coupled resazurin reduction, fluorescence, NADPH 10 uM; inhibition, % at 20 µM; 820 compounds, 39% hits; AID 504862;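 active = average inhibition reaching 50% or more with the compound at 20 µM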;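 note: resorufin red fluorescence formed as diaphorase reduces resazurin using NADPH; 0% = DMSO with enzyme and 100% = DMSO without enzyme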
Diaphorase 30uM: counter-screen for P. falciparum G6PD inhibitors: diaphorase inhibitors, oxidizers | shares compounds with PfGluPho inh | Diaphorase/resazurin coupled assay, resorufin fluorescence, 30 uM NADPH | inhibition, % at 20 µM | 820 compounds, 29% hits;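 active = inhibition averaging 50% or more, tested at 20 µM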;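 note: 0% = DMSO with enzyme and 100% = DMSO wells lacking diaphorase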
Starred values were filed as active, the others as inactive; / = no result given. Rows were chosen to be rich in hits. Some 2% of all compounds tested hit in one or more screens of this group.

SMILES	PfGluPho inh	NPR2 activator	A3G deaminase	Neddyl block	APOBEC3A inh	NPR1 activator	PfG6PD confirm	others
COc1ccc([C@@]23CCN=C2c2[nH]c4ccccc4c2CCN3)c(N)c1	/	-11	/	/	/	-5	/
Cc1ccc(Cc2c(-c3ccc(F)cc3)nc3ccc(Cl)cn23)cc1	62*	20	/	-29	/	17	-18
COc1c(C)oc2cc(O)ccc2c1=O	-21	2	-1	/	0	3	/
CN1/C(=C/c2cccc[n+]2CCO)Sc2ccccc21	-5	2	41	-13	93	-3	/
COCC(=O)N1CCC(C(=O)NCC2COc3ccccc3O2)CC1 (stereo unspecified)	/	1	/	/	/	7	/
O=C1C(=Cc2ccccc2O)SC(=S)N1CCCN1CCOCC1	71*	0	/	16	/	2	43
O=[N+]([O-])c1ccc2nc(/C=C/c3ccc(Cl)cc3)[nH]c2c1	62*	-6	-3	13	-2	-7	18
O=C1OC2(CCCCC2)OC(=O)C1=CNc1ccc2c(c1)OCO2	19	5	-1	1	1	7	/
COC(=O)[C@]12C[C@H](CC(=O)NCc3cccc(C(F)(F)F)c3)C(=O)N(Cc3cccc4ccccc34)C1=C[C@H](C(C)(C)C)O[C@@H]2C	/	0	/	/	/	-4	/
C=CCN1C(=O)[C@]2(OCCC=C[C@H]2C)c2cc(OC)ccc21	/	-4	/	/	/	-7	/
COc1ccc(-c2csc(NC(=O)CS(=O)(=O)c3ccccc3)n2)cc1	68*	-6	-4	5	6	1	6
FC(F)(F)c1cccc(N2CCN(C(=S)Nc3nccc4ccccc34)CC2)c1	/	-3	/	/	/	-2	/
COC(=O)[C@]12C[C@H](CC(=O)NCCC(C)C)C(=O)N(Cc3cccc4ccccc34)C1=C[C@H](C(C)C)O[C@@H]2C1CC1	/	0	/	/	/	-9	/
Oc1c(Br)cc(Br)cc1C=Nc1cccc2ncccc12	48	-6	8	55*	2	0	36
COc1ccc(CNC(=O)O[C@H]2CC[C@@]34CCCN3C(=O)CCC[C@H]4C2)cc1	/	1	/	/	/	2	/
CCCCCCn1c(SCCCC)nc2c1c(=O)[nH]c(=O)n2C	-10	-4	-5	0	4	2	/
CCn1cc(C(=O)NCC(OC)OC)c(=O)c2cc(S(=O)(=O)N3CCCC3)ccc21	5	-7	-5	2	-3	3	/
Cc1cc(C)nc(/N=C(\N)Nc2ccccc2-c2ccccc2)n1	72*	-14	-4	-11	0	-44	55*	Diaph ctr 10uM=52*;Diaphorase 30uM=44
COC(=O)CCC(=O)OC1(C)C(=O)C=C2C=C(C3CC3)N(c3ccc(CO)cc3)C=C2C1=O (stereo unspecified)	/	/	0	/	5	/	/
C=CCN(C)C(C#Cc1ccccc1)c1ccccc1C(F)(F)F (stereo unspecified)	/	-12	/	/	/	-5	/
O=C(/C=C/c1cccs1)N1CCCCC1	-1	-2	-3	-1	2	-1	/
CN1c2ccccc2C(O)=C(C(=S)Nc2ccccc2)S1(=O)=O	-5	3	-1	26	-3	0	/
O=C(O)c1cccc(-c2ccc(/C=N/NC(=O)c3cccnc3)o2)c1	-1	3	0	26	19	0	/
CCCCNC(=O)C1CCCN1C(=O)Nc1ccc(Cl)cc1 (stereo unspecified)	/	-2	/	/	/	3	/
COc1cc(/C=C/C(=O)Nc2nnc(CC(C)(C)C)s2)cc(OC)c1OC	59*	-1	35	/	3	3	35
SMILES	PfGluPho inh	NPR2 activator	A3G deaminase	Neddyl block	APOBEC3A inh	NPR1 activator	PfG6PD confirm	others
Cc1ccc(S(=O)(=O)SCCCSS(=O)(=O)c2ccc(C)cc2)cc1	123*	18	/	-1	/	10	81*	Diaph ctr 10uM=-34;Diaphorase 30uM=-27
COc1ccc(-n2c(=S)[nH]c3sc(-c4ccccc4)cc3c2=O)c(OC)c1	-18	-3	6	-16	4	18	/
CCOc1ccc(-n2c(SCC(=O)Nc3ccc(S(=O)(=O)Nc4nccs4)cc3)nnc2-c2ccncc2)cc1	/	1	/	/	/	-1	/
CCOC(=O)/C(=N/Nc1ccccc1)N1CCCc2ccccc21	95*	0	-5	-4	-3	-2	33
COc1cc(/C=C(\C#N)C(=O)NCc2ccccc2)ccc1OCc1ccc(C(=O)O)cc1	-24	-6	0	-26	-2	2	/
COC(=O)C1=C(C)N(Cc2cccc(C(F)(F)F)c2)C(=NCC2CC2)NC1c1ccc(F)cc1 (stereo unspecified)	/	-19	/	/	/	-20	/
CC(C)c1cc2c(c(O)c1O)[C@@]13CCCC(C)(C)C1CC2OC3=O (stereo partly specified)	67*	9	31	-1	0	6	51*	Diaph ctr 10uM=-16;Diaphorase 30uM=-24
O=C1/C(=N\S(=O)(=O)c2cccs2)C([n+]2cccc(Cc3ccccc3)c2)=C([O-])c2ccccc21	63*	/	-6	-93	-6	/	26
O=C(OCC(O)CO)c1ccccc1Nc1ccnc2cc(Cl)ccc12 (stereo unspecified)	82*	7	0	8	3	-4	31
O=C1[C@@H](CCc2ccccc2)[C@@H]2c3ccccc3C=NN2[C@@H]2c3ccccc3C=NN12	/	-12	/	/	/	-9	/
Cc1onc(-c2ccccc2)c1C(=O)N/N=C/c1cc(Br)c(Br)o1	64*	-2	-3	-24	-2	-4	28
S=c1[nH]nc(-c2ccccc2Cl)n1/N=C/C=C/c1ccco1	21	2	51	-9	32	2	/
COc1ccc(/C=N/Nc2nnc(C)n2N)cc1OC	61*	-1	-5	2	-1	-1	7
CCCCCCn1cc(CN2CC=CS2(=O)=O)nn1	/	5	/	/	/	4	/
O=C(Nc1sc2c(c1C(=O)O)CCCC2)c1ccc(F)cc1	93*	0	-10	31	3	-3	73*	Diaph ctr 10uM=55*;Diaphorase 30uM=55*
COC(=O)c1cc(C(=O)c2cc(Cl)ccc2O)coc1=N	-6	-1	0	10	5	-1	/
Cc1c(C(=O)Nc2ccc3c(c2)OCO3)oc2ccccc12	61*	-7	-13	10	0	4	-3
Cc1cccc(C(=O)Nc2ccc(C(=O)c3ccccc3)cc2)c1	63*	0	-3	-65	-1	-4	6

Screening data: PubChem BioAssay, Sanford-Burnham Center for Chemical Genomics
